This passage reports growth results from PubChem BioAssay (NCI).

The panel holds about 83,000 compounds, 20% with a hit somewhere; the sample as a whole holds those more often.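 Cells were grown in 96-well plates and exposed to the test compound at a single concentration for 48 hours; results are reported as percent growth, with values below 10 considered active.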 A number with no mark means an inactive call. The source made the active and inactive calls.

The test relates to HL-60(TB) leukemia. Kind of test: NCI-60 one-dose screen, 48 h (100 = growth as untreated, 0 = no growth, -100 = all killed). The following applies: 10 µM unless noted.
As for `Cc1ccc(-c2nc(Nc3ccc(C)c(S(N)(=O)=O)c3)c3ccccc3n2)cc1`, the growth is 89.1%.

With `Cn1cc(-c2cc3nc(-c4cn(C)c5ncccc45)cc(N)n3n2)c2cc(Cl)ccc21`, the growth was -66.6% (active).

`O=S(=O)(Nc1ncccn1)c1ccc(-n2c(-c3ccccc3)nc(-c3ccccc3)c2-c2ccccc2)cc1`: the growth was 95.5%.

Regarding `O=C1Nc2cc(-c3ccc(NC(=O)c4cccs4)cc3)ccc2/C1=C/c1ccc[nH]1`, the growth is 90.9%.

As for `Cc1ccc(S(=O)(=O)N2CCN(S(=O)(=O)c3oc(-c4ccccc4)nc3C#N)CC2)cc1`, the growth is 69.4%.

With `O=C1NC(=NC23CC4CC(CC(C4)C2)C3)N/C1=C\c1ccc2ncccc2n1`, the growth was -19.1% (active).

On to `O=C1Nc2cc(Cl)ccc2/C1=C/c1ccc(OCc2ccc(Br)cc2F)cc1`, for which the growth was 81.5%.

Take `OCCCNc1oc(-c2ccccc2)nc1[P+](c1ccccc1)(c1ccccc1)c1ccccc1`: the growth was -35.8% (active).

`COc1ccc(-c2c(N)c(=O)n(C)c3ccccc23)cc1`: the growth was 79.3%.

For the compound `Cc1ccc(C(=O)CSc2nnc(-c3c[nH]c4ccccc34)n2-c2ccccc2)cc1`, the growth is 43.3%.

In the case of `CC(=O)OCC1OC(OC2C(COC(C)=O)OC(n3cc(COc4ccc5ccc(=O)oc5c4)nn3)C(OC(C)=O)C2OC(C)=O)C(OC(C)=O)C(OC(C)=O)C1OC(C)=O` (stereo not drawn), the growth was 103%.

Regarding `COC(=O)c1cc(C(=O)C(Br)Br)n2c1ccc1c3ccccc3ccc12`, the growth is 76.2%.

In the case of `CCCn1c(O)c(N=Nc2nc(-c3cc4ccccc4oc3=O)cs2)c2cc(Br)ccc21`, the growth was 99.3%.
